KDM5B inh – Primary screen for KDM5B Histone Demethylases FDH-coupled qHTS; KDM5B demethylase, FDH-coupled NADH fluorescence (FDH is formaldehyde dehydrogenase); Potency, µM (highest dose often 57.7 µM), most hits filed as inhibitors; 220,000 tested, 2.6% active; AID 1347165, 2019; active = well fitted inhibition curve with a large enough effect; also: nearly all actives have a fitted effect of over 70% in size
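Coupled FDH/NAD⁺ fluorescence readout. KDM5BΔAP 200 nM final; compound titration, 10 min RT preincubation; substrate mix 12.5 µM H3K4me3, 25 µM 2-OG, 50 µM Fe(II), 100 µM ascorbate, 0.25 mM NAD⁺, 0.25 U/mL FDH; ΔRFU over 30 min.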
Of the large screens only hits and unclear results are named; the others gave an inactive call. The sample as a whole holds a higher share of hits than the screen did.

O=C(Nc1cccc(CN2CCOCC2)c1)/C(=C/c1ccccc1)c1ccccc1	none
CC(=O)c1cccc(NC(=O)CSc2ncc(-c3ccc(F)cc3)o2)c1	none
c1ccc(C2=Nn3c(nnc3-c3cnccn3)SC2)cc1	none
O=C(O)CCNS(=O)(=O)c1ccccc1Cl	none
Cc1ccc(C(=O)N2CCCC3(C2)NC(=O)N(Cc2cccc(Cl)c2)C3=O)cc1F (stereo not given)	none
CC(C)CN1C(=O)C2(CC(=O)Nc3[nH]ncc32)c2ccccc21 (stereo not given)	none
CN(C)c1ccc(CN2CCCC3(CC(Cc4ccccc4)=NO3)C2)cc1 (stereo not given)	none
COc1cccc(C(=O)Nc2c(N3CCCC3)c3ccccc3oc2=O)c1	none
NCCOc1ccc(OCCN)cc1	none
Cc1ccc(-c2nc(C(=O)NCc3ccc4c(c3)OCO4)no2)cc1	none
O=C(Nc1ccc2c(N3CCOCC3)ncnc2c1)c1ccc(Br)o1	none
O=C(Nc1ccc(F)cc1F)Nc1ccccc1C(=O)NCCN1CCNC1=O	none
Cc1ccc2cccc(OCCNC(=O)C3NCCc4[nH]cnc43)c2n1 (stereo not given)	KDM5B inh 14µM
O=C(Cc1cccs1)NCc1nnc2ccc(-c3ccccc3)nn12	none
COc1ccc2ccc(OCc3nc(C(=O)N4CCCNC(=O)C4)co3)cc2c1	none
COc1ccc(-c2cc(-c3ccncc3)c3cncn3c2)cc1OC	none
Cc1ccc(-c2cnc(CCC(=O)NCCN3CCOCC3)o2)cc1C	none
Cn1cccc1CN1CCC2CC(=O)NCCC2C1 (stereo not given)	KDM5B inh 100µM
COc1ccc(NC(=O)c2c(NC(=O)CCC(=O)O)sc3c2CCC(C(C)(C)C)C3)cc1 (stereo not given)	none
Cn1c(CNC(=O)CC2CCOCC2)nc2ccccc21	none
Cc1ccccc1CN1CCc2nc(C(=O)N3CCOCC3)oc2CC1	none
O=C(NCCn1cccn1)C1CCC(=O)N(CC2CCCCC2)C1 (stereo not given)	none
COc1ccc(-c2nc(N3CCOCC3)cc3c2CN(Cc2ccccc2)C3=O)cc1	none
Cc1ccccc1NC(=O)CSc1nc(-c2ccc(F)cc2)c2cccc(C)c2n1	none
COc1ccccc1-c1[nH]nc2ncc(C(=O)N(C)c3ccccc3)nc12	none
Cc1ccc(-n2nc(C)c(C(=O)N3CCc4ccccc4C3)c2-n2cccc2)cc1	none
COC(=O)CNC(=O)N1CCc2c(nc3cc(-c4ccccc4Cl)[nH]n3c2=O)C1	KDM5B inh 22µM
Cn1c(=O)c2[nH]c(N3CCN(C(=O)C4CCCCC4)CC3)nc2n(C)c1=O	none
Cc1ccc(C(NC(=O)CSc2nnnn2C)c2cccs2)cc1 (stereo not given)	none
O=C1CC(c2noc(-c3ccccc3F)n2)CN1c1ccc(Cl)cc1 (stereo not given)	none
COc1ccc(OC)c(C2C(C(=O)c3ccco3)=C(O)C(=O)N2c2nc3ccc(F)cc3s2)c1 (stereo not given)	none
Cc1noc(C)c1CC(=O)N1CCCn2cc(-c3ccccc3F)nc21	none
N#Cc1c(NC(=O)c2ccnn2C(F)F)sc2c1CCCC2	none
CCN(Cc1ccc(C(N)=O)cc1)Cc1cccs1	none
Cc1c(-c2ccc(F)cc2)[nH]c2ccc(CNC(=O)c3cnn(C)c3)cc12	KDM5B inh 32µM
COc1ccc(-c2nc3cnccc3o2)cc1NC(=O)c1cccnc1	none
Cc1ccc2c(C)c(CCC(=O)N3CCC(C(=O)N4CCCCC4)CC3)c(=O)oc2c1	none
CC1(Cc2ccc3c(c2)OCO3)CCCN(C(=O)CCCn2ccnc2)C1 (stereo not given)	none
CNS(=O)(=O)c1cccc(C(=O)NCC2(c3ccccc3)CCC2)c1	none
O=C(NCc1cccnc1)c1ccc2c(c1)-c1ccccc1C2	none
O=C1COc2ccc(OCc3ccc(F)cc3)nc2CN1CCOc1ccccc1	none
Cc1ccc(S(=O)(=O)N(CC(=O)O)Cc2ccc(Cl)cc2Cl)cc1	none
O=C(N[C@H]1CO[C@H]2[C@@H]1OC[C@@H]2Nc1nccc(-c2ccc(-c3ccccc3)cc2)n1)c1ccc2c(c1)OCO2	none
COc1ccccc1-c1nc(SCC(=O)Nc2ccccc2)n2[nH]c(=O)cc2n1	none
Cc1ccc(CCNC(=O)c2cc3c(N4CCCC4)nc(C)cn3n2)cc1	none
Cc1cc(C(F)(F)F)nc(CCNC(=O)C2NCCc3[nH]cnc32)n1 (stereo not given)	none
O=c1cc(N2CCOCC2)oc2c(-c3cccnc3)nccc12	KDM5B inh 39.8µM
COc1ccc(NC(=O)c2ccc(N3CCCN(Cc4ccccc4C)C3=O)cc2)cc1	none
COc1ccccc1NC(=O)c1cc(-c2cccnc2)nc2ccccc12	none
Cc1noc(-c2nc(-c3cccc(Cl)c3)no2)n1	none
CC(=O)N1CCCN(Cc2nc(-c3cccc(Oc4ccccc4)c3)oc2C)CC1	none
COc1ccc2cc(C(=O)N3CCC(C)(C(=O)NCc4ccccc4)CC3)[nH]c2c1	none
COc1ccccc1CCC(=O)N[C@@H]1CN(c2ccncn2)C[C@H]1CO	none
O=C(Nc1ccccc1-c1ccccc1)c1ccc(Cl)cc1	none
CNC(=O)CCn1ncc2cc(OC3CCc4cccc(-c5cccc(CO)c5)c43)ccc21 (stereo not given)	none
COCCCNC(=O)c1cn2ccnc(-c3ccc(OC)cc3)c2n1	KDM5B inh 25µM
CC(C)NC(=O)c1ccc2nccn2c1	KDM5B inh 141µM
O=C(NCc1ccccc1)C1CCN(S(=O)(=O)/C=C/c2ccccc2)CC1	none
O=C(NCc1nnc2ccc(-c3ccc(Cl)cc3)nn12)C1(c2ccccc2)CC1	KDM5B inh 20µM
CCN1CCN(C(=O)c2cc3n(n2)CC(c2ccc(Br)cc2)OC3)CC1 (stereo not given)	none
CCOc1ccc(CC(=O)N2CCC3(CC2)N=C(c2ccc(Cl)cc2)NO3)cc1	KDM5B inh 16µM
CN1CCCC2(CCN(C(=O)c3cc(=O)[nH]c4ccc(F)cc34)C2)C1=O (stereo not given)	KDM5B inh 25µM
O=C(CCC1CCCC1)Nc1cccc(-c2nnc3n2CCCC3)c1	none
CC(=O)Nc1ccc(C(=O)NC2CCC3CCCCC3C2)s1 (stereo not given)	none
COc1ccccc1CNC(=O)C1(c2ccc(NC(C)=O)cc2)CCCCC1	none
CC(Oc1cccc(C(C)C)c1)C(N)=O (stereo not given)	none
Cc1cccc(OC[C@H]2C[C@@H](NCc3cccc4c3OCO4)[C@H](O)[C@@H]2O)n1	none
Cc1ccc(COC(=O)c2ccc(Cl)c(S(=O)(=O)N3CCOCC3)c2)cc1	none
O=C(O)CCNS(=O)(=O)c1ccc(Cl)c(C(=O)O)c1	none
O=C(Cn1nc(-c2cccs2)c2ccccc2c1=O)NCCc1ccc(Cl)cc1	none
CC(C)CNC(=O)C(C)(C)Oc1nn(C(C)C)c2ccc(CN3CCOCC3)cc12	KDM5B inh 35µM
COc1ccc(CN[C@H]2[C@H](O)[C@H](O)C[C@@H]2c2ccc(N3CCOCC3)nc2)cn1	KDM5B inh 32µM
O=C(C[C@@H]1CCNC[C@@H]1Cc1cc(CC2CCCCC2)on1)N1CCC(Cc2ccccc2)CC1	none
Cc1ccc(F)cc1-c1nccc2c(=O)cc(N(C)C)oc12	KDM5B inh 39.8µM
Cc1ccc(NC2(c3nnnn3-c3c(C)cccc3C)CCCC2)cc1	none
CCOc1ccc2ncc(C#N)c(Nc3cc(OC)c(OC)c(OC)c3)c2c1	none
O=C(COCC(=O)N(c1ccccc1)c1ccccc1)Nc1ccccc1	none
CN1C(=O)Cc2cc(-c3csc(NC4CCCC4)n3)ccc21	none
CCO[C@H]1CN(C(=O)c2cnc(Nc3ccccc3)nc2)C[C@@H]1O	none
CN(C)C[C@@H]1CN(C)C[C@H]1NC(=O)c1ccc(Br)cc1	none
